This is an account of results in PubChem BioAssay AID1117264 (The Scripps Research Institute Molecular Screening Center, 2014).

The whole screen tested about 89,000 compounds, of which about 440 (0.49%) were called active. Many of the other results were omitted from the sample, so actives are more common in it than they were. A number with no mark means an inactive call.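 How the source made its calls: active means inhibition above the mean inhibition across all screened compounds plus 3 SD (cut at about 11% in these data); inactive means the rest.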

Sequence of RNA-editing ligase 1, mitochondrial (Trypanosoma brucei brucei) (P86926 whole entry, looked up): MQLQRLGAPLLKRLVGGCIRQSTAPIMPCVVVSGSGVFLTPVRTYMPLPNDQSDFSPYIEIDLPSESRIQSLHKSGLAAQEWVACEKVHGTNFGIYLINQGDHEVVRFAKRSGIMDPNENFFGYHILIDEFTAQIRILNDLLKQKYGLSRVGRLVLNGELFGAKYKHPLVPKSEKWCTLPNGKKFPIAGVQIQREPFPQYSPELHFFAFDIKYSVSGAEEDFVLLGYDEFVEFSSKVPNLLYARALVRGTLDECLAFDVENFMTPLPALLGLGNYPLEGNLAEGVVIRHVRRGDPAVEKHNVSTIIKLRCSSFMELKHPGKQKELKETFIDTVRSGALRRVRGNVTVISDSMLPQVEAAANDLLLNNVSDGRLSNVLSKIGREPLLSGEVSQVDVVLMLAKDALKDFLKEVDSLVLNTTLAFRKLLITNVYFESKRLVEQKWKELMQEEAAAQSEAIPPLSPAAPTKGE

This assay concerns the target RNA-editing ligase 1, mitochondrial (Trypanosoma brucei brucei) (UniProt P86926). As to the kind of experiment: T. brucei editing ligase REL1 blockade – biochemical, FRET fluorescence, primary screen (AID 1117264).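 Further: 0% = plate median of test wells and 100% = NSC42067 control.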 Particulars: TbREL1 RNA ligation, at 9.66 µM, hits give high values.
Take `O=C(Nn1cc(C(=O)N2CCN(c3ccccc3F)CC2)c2ccccc2c1=O)c1cnccn1`: the inhibition (commonly the change of the read-out against control, counted positive when it falls) is 12.8% (active).

`COc1ccccc1NC(=S)N1CCC(NC(=O)C23CC4CC(CC(C4)C2)C3)CC1`: the inhibition was -2.86%.

In the case of `Cn1ccnc1SCC(=O)Nc1ccc2c(c1)OCCO2`, the inhibition is 2.46%.

On to `COc1ccc(N2C(=O)c3ccccc3NC2c2ccc(OC)c(CN3CCOCC3)c2)cc1` (stereo not given), for which the inhibition is 0.23%.

With `Nc1ncnc2c1ncn2[C@@H]1O[C@H](C(=O)N[C@@H](CCc2ccccc2)C(=O)NCC(=O)N2CCOCC2)[C@@H](O)[C@H]1O`, the inhibition is -1.68%.

On to `COc1cc(S(=O)(=O)N2CCN(C(=O)C3CC3)CC2)ccc1NC(C)=O`, for which the inhibition is 4.21%.

Consider `CN(CC(=O)Nc1c(Cl)cccc1Cl)C(=O)c1ccncc1`, for which the inhibition is -0.71%.

For the molecule `Cc1ccc2c(c1)nnc1nnc(SCC(=O)O)n12`, the inhibition is 1.61%.

Turning to `COC(=O)C1=C(C)N(Cc2ccccc2)C(=NCCCOC(C)C)N[C@H]1c1ccccc1`, the inhibition is 8.47%.

For the molecule `O=C(COC(=O)CNS(=O)(=O)c1ccccc1)NC12CC3CC(CC(C3)C1)C2`, the inhibition was -1.46%.

In the case of `Cc1cc(=O)[nH]c(SCC(=O)Nc2ccc(Cl)cc2C)n1`, the inhibition was 6.53%.

For `Cc1cccc(Nc2nnc(SCC(=O)c3c(N)n(C4CC4)c(=O)[nH]c3=O)s2)c1C`, the inhibition was 1.72%.

Consider `CC(C)CNC(=O)OCc1cn(Cc2ccc(F)cc2)nn1`, for which the inhibition is -1.2%.

Consider `CCNc1nc(Oc2ccc(C(=O)OC)cc2)nc(N2CCOCC2)n1`, for which the inhibition was 3.37%.

`Cc1cccc(NC(=O)CN2CCN(CC(=O)NCC3(N4CCCCC4)CCCCC3)CC2)c1C`: the inhibition is -4.34%.

Regarding `O=C(NCc1ccccc1)[C@@H]1CSC2c3ccccc3C(=O)N21` (stereo not given in full), the inhibition is 18.5% (active).

In the case of `COc1ccc(Br)c(Cn2c(C)c(C(=O)NCc3cccs3)sc2=O)c1`, the inhibition is 2.25%.

Take `O=[N+]([O-])c1ccc2c(c1)C(O)n1nc(-c3ccccc3)nc1S2` (stereo not given): the inhibition was 5.85%.

`COc1ccc(NC(=O)CCN2C(=O)/C(=C/c3ccc4c(c3)OCO4)SC2=S)cc1`: the inhibition is -1.87%.

Regarding `Cc1ccc(CN(Cc2cccnc2)C(=S)Nc2cccc(Cl)c2C)cc1`, the inhibition is -3.35%.

Consider `O=C(Nc1ccccc1N1CCN(C(=O)c2ccccc2)CC1)c1ccco1`, for which the inhibition was -1.42%.

Take `CC(C)(C)OC(=O)c1c(N)n(CCCN2CCCC2=O)c2nc3ccccc3nc12`: the inhibition is -0.01%.

In the case of `Cc1cccc(C)c1NC(=O)C(c1cccc(F)c1)N1CCN(C)CC1` (stereo not given), the inhibition is -2.52%.

For `COC(=O)C1=C(C)N(Cc2cccc(C(F)(F)F)c2)C(=NCc2cccc(C(F)(F)F)c2)NC1c1ccccc1C(F)(F)F` (stereo not given), the inhibition is 17.6% (active).

For the molecule `S=C(NCc1ccco1)NCc1ccccc1Cl`, the inhibition is -2.97%.
